Assay outcomes (PubChem)
Hits are enriched below; roughly 1.2% of the tested compounds scored in any of these assays.
Sa ugtP lethal: kills S. aureus RN4220 lacking UgtP; growth inhibition, % (concentration not given with the values); AID 1259309; actives 0.54% (n = 330,000); S. aureus RN4220 ugtP deletion, OD600 growth, 16 h; in the data active means growth inhibition above about 68%;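 further: plate controls were untreated wells for no effect and antibiotic for full effect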
PfHsp40 yeast: rescue of PfHsp40-mediated yeast toxicity. S. cerevisiae expressing PfHsp40, growth rescue, ATP luminescence. growth rescue, % at 12.5 µM. actives 0.68% (n = 340,000). AID 504582; in the data active means growth rescue above about 28%, passing the limit was not always enough; inconclusive means no clear call, values can overlap the other calls;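 further: yeast W303a lacking pdr1 and pdr3 grown in galactose medium; growth measured after three days at 30 °C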
RN4220 kill: kills Staphylococcus aureus RN4220; S. aureus RN4220 growth, OD600, 16 h; inhibition, % (concentration not given with the values); actives 0.33% (n = 330,000); AID 1259311; in the data active means inhibition above about 85%;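 further: plate controls were untreated cells for no effect and reference antibiotic for full effect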
TcdB inh: TcdB glycohydrolase inhibition | P18177 | TcdB glycohydrolase enzymatic assay, plate reader | inhibition, % at 9.99 µM | actives 0.24% (n = 350,000); in the data active means inhibition above about 10%
PrP 5UTR inh: inhibition of PrP 5' UTR reporter expression; actives 0.35% (n = 340,000); cell-based PrP 5' UTR mRNA reporter, plate reader; inhibition, % (test concentration not listed); AID 488862; in the data active means inhibition above about 52%; further: 0 = median of the neutral control wells
Numbers without * were called inactive.

`Cc1cccc(NC(=O)CCC(=O)NN=Cc2cc([N+](=O)[O-])ccc2O)c1` gave Sa ugtP lethal 84.5* and RN4220 kill 94.2*.
Screening O=C(NCc1ccccc1Cl)[C@H]1CCCN1C(=O)[C@H]1CCCN1 returned TcdB inh 0.0.
O=C(COc1ccc(Cl)cc1Cl)NNC(=S)NC(=O)c1ccco1 was read as Sa ugtP lethal 90.1*, PfHsp40 yeast 1.1, RN4220 kill 92.7*, TcdB inh 2.8 and PrP 5UTR inh -17.3.
O=[N+]([O-])c1ccc(COc2ccccc2C=NO)cc1 was read as Sa ugtP lethal 2.0 and RN4220 kill 4.3.
`O=c1c2ccc(Cl)cc2nc(-c2cccc(C(F)(F)F)c2)n1O` gave Sa ugtP lethal 99.8*, PfHsp40 yeast 0.5, RN4220 kill 95.9* and PrP 5UTR inh 6.0.
For C[C@]1(C(=O)NCc2cc(F)cc(C(F)(F)F)c2)C=CC(Cc2ccccc2)N1C(=O)c1ccccc1 (stereo partly drawn) the results were Sa ugtP lethal 12.5 and RN4220 kill 2.0.
Screening C[n+]1cn(CC(O)COCc2ccccc2)c2ccccc21 (stereo not drawn) returned Sa ugtP lethal -2.4, PfHsp40 yeast 0.0 and RN4220 kill 4.4.
For CC(C)CCN1C(=O)c2ccc(C(=O)Nc3ccc(Br)cc3C(=O)O)cc2C1=O the results were Sa ugtP lethal 100.2*, PfHsp40 yeast -1.3, RN4220 kill 97.7*, TcdB inh 0.7 and PrP 5UTR inh -13.3.
For Cc1ccc(Sc2ccc(NC(=O)CCl)cc2)cc1C the results were Sa ugtP lethal -13.7, PfHsp40 yeast 456.8*, RN4220 kill 19.8 and PrP 5UTR inh 9.1.
CC(Oc1ccc(Cl)cc1Cl)C(=O)NC(=S)N1CCc2ccccc21 (stereo not drawn) was read as Sa ugtP lethal 98.4*, PfHsp40 yeast 0.4, RN4220 kill 99.0*, TcdB inh 0.5 and PrP 5UTR inh 11.3.
`FCCCOc1ccc(C=NOCc2ccc(Cl)cc2)cc1` gave Sa ugtP lethal 85.4* and RN4220 kill -2.7.
Screening CCN(CC)Cc1c(C(=O)NN=Cc2ccccn2)nnn1-c1nonc1N returned Sa ugtP lethal 2.1 and RN4220 kill 3.7.
Screening O=C(c1cccs1)N(Cc1ccco1)c1nc(-c2ccc(F)cc2)cs1 returned Sa ugtP lethal 91.9*, PfHsp40 yeast -0.4, RN4220 kill -16.2 and PrP 5UTR inh -15.5.
Cc1ccc(-c2n[nH]c(=S)n2N=Cc2sccc2C)cc1 was read as Sa ugtP lethal -16.7 and RN4220 kill 9.6.
CC(C)(/C=N/O)N(O)C=C1C=CC(=O)C=C1 was read as PfHsp40 yeast -0.4, TcdB inh 5.2 and PrP 5UTR inh -17.5.
For COc1cc(C=NNc2cccc(C)c2)cc(Br)c1O the results were Sa ugtP lethal 96.0* and RN4220 kill 53.7.
For Cc1cnc(C(=O)OCC(=O)Nc2ccc(Oc3ccccc3)cc2)cn1 the results were Sa ugtP lethal -6.1, PfHsp40 yeast 0.1, RN4220 kill -16.2 and PrP 5UTR inh -19.3.
For CN(C)CCn1nnnc1SCC1=C(C(=O)O)N2C(=O)C(NC(=O)Cc3csc(N)n3)C2SC1 (stereo not drawn) the results were Sa ugtP lethal 100.4* and RN4220 kill 100.3*.
Screening COC(=O)[C@@]1(Cc2ccc(F)cc2)C2c3cc(C(=O)N4CCCC4)n(CCc4c[nH]c5ccc(OC)cc45)c3CC2CN1C(=O)c1ccccc1 (stereo partly drawn) returned Sa ugtP lethal -1.6 and RN4220 kill 3.9.
CCOC(=O)c1c(NC(=O)CSc2nnc(-c3ccco3)o2)sc(C)c1C was read as Sa ugtP lethal -4.3, PfHsp40 yeast 0.9, RN4220 kill 3.7 and PrP 5UTR inh -16.4.
For N#Cc1ccc(-c2nc3cc(Cl)ccc3c(=O)n2O)cc1 the results were Sa ugtP lethal -4.0, PfHsp40 yeast 135.6*, RN4220 kill 15.3, TcdB inh 1.7 and PrP 5UTR inh 8.4.
Cc1cc(=O)oc2cc(O)cc(O)c12 was read as PfHsp40 yeast 6.3, TcdB inh -1.9 and PrP 5UTR inh -3.2.
Screening O=C(Nc1ccc(N2CCN(c3ccc(O)cc3)CC2)cc1)Oc1ccccc1 returned Sa ugtP lethal -3.7, PfHsp40 yeast 1.2, RN4220 kill 4.2, TcdB inh -1.4 and PrP 5UTR inh -0.5.
Screening COc1ccc(/C=C/c2ccc3cccc(O)c3n2)c(OC)c1OC returned Sa ugtP lethal -20.9, PfHsp40 yeast 33.3*, RN4220 kill 6.9, TcdB inh 0.9 and PrP 5UTR inh -31.2.
For ClCCN(CCCl)c1ccc(C=NNc2ncccn2)cc1 the results were Sa ugtP lethal -0.1, PfHsp40 yeast 35.3*, RN4220 kill 2.8, TcdB inh 0.9 and PrP 5UTR inh -48.8.
`CC=Cc1ccc2n(c1=O)C[C@H]1[C@H](CO)[C@@H](C(=O)NC3CCC3)[C@@H]2N1S(=O)(=O)c1cn(C)cn1` (mixture of isomers) gave TcdB inh 4.4.
C[C@H]1CN([C@@H](C)CO)C(=O)c2cc(-c3cccc(F)c3)cnc2O[C@@H]1CN(C)S(=O)(=O)c1cccc(F)c1 was read as TcdB inh 0.7.
For Cc1onc(-c2ccccc2Cl)c1C(=O)Nc1cnn(Cc2ccccc2)c1 the results were Sa ugtP lethal 3.8, PfHsp40 yeast -0.3, RN4220 kill 2.8, TcdB inh 13.2* and PrP 5UTR inh 9.0.
For Cc1ccc(CSc2ncnc3c2cnn3Cc2ccccc2)cc1C the results were Sa ugtP lethal 93.0*, PfHsp40 yeast 1.0, RN4220 kill -2.3 and PrP 5UTR inh -0.8.
Screening CO[C@@H]1CN(C)C(=O)c2ccc(NC(=O)CC(F)(F)F)cc2OC[C@H](C)N(C(C)=O)C[C@@H]1C returned TcdB inh -0.6.
`CO[C@H]1CN(C)C(=O)c2ccc(NS(=O)(=O)c3ccccc3)cc2OC[C@H](C)N(Cc2ccccn2)C[C@@H]1C` gave TcdB inh 0.9.
Screening COc1cc(CN2[C@@H]3CNC[C@H]2C3c2ccc(-c3ccccc3C)cc2)cc(OC)c1 (stereo partly drawn) returned TcdB inh 0.7.
Screening COc1ccc(NC(=O)CN(C)C(=O)c2cccc(NS(=O)(=O)c3ccc(Br)cc3)c2)cc1 returned Sa ugtP lethal 2.2, PfHsp40 yeast -1.0, RN4220 kill 1.0, TcdB inh 16.4* and PrP 5UTR inh -21.5.
`CCC(=O)NC(=S)Nc1ccc(N2CCOCC2)cc1` gave Sa ugtP lethal 10.0, PfHsp40 yeast 0.7, RN4220 kill 6.7, TcdB inh 0.4 and PrP 5UTR inh -18.0.
Cc1ccccc1OCCN1CCC(Cc2ccccc2)CC1 was read as Sa ugtP lethal -13.5, PfHsp40 yeast 59.1*, RN4220 kill -4.7, TcdB inh -0.9 and PrP 5UTR inh -14.4.
Screening O=C(C[C@@H]1CC[C@@H](NC(=O)Nc2ccc3c(c2)OCO3)[C@H](CO)O1)NCc1ccccc1 returned TcdB inh -0.7.
Screening C[C@H](CO)N1C[C@H](C)[C@H](CN(C)C(=O)Nc2ccccc2)Oc2ncc(C#Cc3ccc(F)cc3)cc2C1=O returned TcdB inh 1.4.
`CCOc1ccc(N2C(=O)Nc3ccccc3C2(O)C(=O)NCc2ccc(C)cc2)cc1` (stereo not drawn) gave Sa ugtP lethal active, PfHsp40 yeast -0.5, RN4220 kill 100.1, TcdB inh 0.9 and PrP 5UTR inh -1.4.
`CC(=O)Nc1cccc2cc(O)ccc12` gave Sa ugtP lethal 0.0, PfHsp40 yeast 1.0, RN4220 kill 2.3, TcdB inh 21.9* and PrP 5UTR inh -39.5.
